In PubChem BioAssay AID1159580 (chemical genetic matrix, 2015):
Where “and” joins values, the source holds several entries; their conditions need not be identical. Equal values may be shown once. The whole screen tested about 5,500 compounds, of which about 2,000 (36%) were called active. Another 18% or so got no clear call; they are omitted. Rule as the data show it: active = normalized growth mostly below about 0.91 (no sharp cut-off); inconclusive = no clear call, values can overlap the other calls; inactive = mostly above about 0.92. The list shows a part of the results.

Assay: chemical genetic growth profiling, strain panel (AID 1159580);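 also: tested at 20 µM; growth read once vehicle control cultures reached saturation at 30 °C; 1 = growth at the plate median or of vehicle wells; lower values mean less growth of the strain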
Settings: growth OD

Measured: normalized growth

CC(CN(C)C)CN1c2ccccc2CCc2ccccc21 (stereo not given)
inactive: S. cerevisiae deletion strains, locus YJR066W, strain TOR1, hits give low values 0.94 | S. cerevisiae deletion strains, locus YKL009W, strain mrt4, hits give low values 1 | S. cerevisiae deletion strains, locus YKL068W, hits give low values 1.01 | S. cerevisiae deletion strains, locus YKL085W, strain MDH1 (second series), hits give low values 1.02 | S. cerevisiae deletion strains, locus YKL085W, strain MDH1, hits give low values 1.02 | S. cerevisiae deletion strains, locus YKL160W, strain elf1, hits give low values 0.978 | S. cerevisiae deletion strains, locus YKL190W, strain CNB1, hits give low values 1.02 | S. cerevisiae deletion strains, locus YKR001C, strain vps1, hits give low values 1.02 | S. cerevisiae deletion strains, locus YKR026C, strain gcn3, hits give low values 0.991 | S. cerevisiae deletion strains, locus YKR091W, strain srl3, hits give low values 0.977 | S. cerevisiae deletion strains, locus YLL001W, strain dnm1, hits give low values 0.989 | S. cerevisiae deletion strains, locus YLL026W, hits give low values 0.979 | S. cerevisiae deletion strains, locus YLL041C, strain sdh2, hits give low values 0.965 | S. cerevisiae deletion strains, locus YLR027C, strain aat2, hits give low values 0.974 | S. cerevisiae deletion strains, locus YLR039C, strain RIC1, hits give low values 1.13 | S. cerevisiae deletion strains, locus YLR058C, strain SHM2, hits give low values 1.01 | S. cerevisiae deletion strains, locus YLR102C, strain apc9, hits give low values 1.02 | S. cerevisiae deletion strains, locus YLR113W, strain HOG1, hits give low values 0.994 | S. cerevisiae deletion strains, locus YLR221C, strain rsa3, hits give low values 0.982 | S. cerevisiae deletion strains, locus YLR258W, strain gsy2, hits give low values 0.984 | S. cerevisiae deletion strains, locus YLR262C, strain YPT6 (second series), hits give low values 1.01 | S. cerevisiae deletion strains, locus YLR262C, strain YPT6, hits give low values 1.12 | S. cerevisiae deletion strains, locus YLR268W, strain sec22, hits give low values 1.02 | S. cerevisiae deletion strains, locus YLR320W, strain mms22, hits give low values 0.947 | S. cerevisiae deletion strains, locus YLR330W, strain CHS5, hits give low values 1.01 | S. cerevisiae deletion strains, locus YLR342W, strain FKS1 (second series), hits give low values 1.04 | S. cerevisiae deletion strains, locus YLR342W, strain FKS1, hits give low values 0.976 | S. cerevisiae deletion strains, locus YLR357W, strain rsc2, hits give low values 0.967 | S. cerevisiae deletion strains, locus YLR370C, strain arc18, hits give low values 0.977 | S. cerevisiae deletion strains, locus YLR371W, strain rom2, hits give low values 1.01 | S. cerevisiae deletion strains, locus YLR384C, strain iki3, hits give low values 0.979 | S. cerevisiae deletion strains, locus YLR418C, strain cdc73, hits give low values 1.02 | S. cerevisiae deletion strains, locus YML016C, strain PPZ1, hits give low values 1.01 | S. cerevisiae deletion strains, locus YML032C, strain rad52, hits give low values 1.01 | S. cerevisiae deletion strains, locus YML120C, strain ndi1, hits give low values 0.971 | S. cerevisiae deletion strains, locus YML124C, strain tub3, hits give low values 1.02 | S. cerevisiae deletion strains, locus YMR058W, strain fet3, hits give low values 0.971 | S. cerevisiae deletion strains, locus YMR078C, strain ctf18, hits give low values 1.01 | S. cerevisiae deletion strains, locus YMR125W, strain sto1, hits give low values 0.973 | S. cerevisiae deletion strains, locus YMR129W, hits give low values 0.981 | S. cerevisiae deletion strains, locus YMR205C, strain PFK2, hits give low values 0.97 | S. cerevisiae deletion strains, locus YMR223W, strain ubp8, hits give low values 1.02 | S. cerevisiae deletion strains, locus YMR231W, strain pep5, hits give low values 0.984 | S. cerevisiae deletion strains, locus YMR263W, strain SAP30, hits give low values 1 | S. cerevisiae deletion strains, locus YMR307W, strain GAS1, hits give low values 1.05 and 1 | S. cerevisiae deletion strains, locus YNL067W, strain RPL9B, hits give low values 1.01 | S. cerevisiae deletion strains, locus YNL071W, strain lat1, hits give low values 0.963 | S. cerevisiae deletion strains, locus YNL128W, strain TEP1, hits give low values 1.03 and 1.02 | S. cerevisiae deletion strains, locus YNL175C, strain NOP13, hits give low values 1.01 | S. cerevisiae deletion strains, locus YNL183C, strain NPR1, hits give low values 0.936 | S. cerevisiae deletion strains, locus YNL197C, strain WHI3, hits give low values 1.02 | S. cerevisiae deletion strains, locus YNL209W, strain ssb2, hits give low values 0.98 | S. cerevisiae deletion strains, locus YNL224C, strain SQS1, hits give low values 1.01 | S. cerevisiae deletion strains, locus YNL233W, strain BNI4, hits give low values 0.998 | S. cerevisiae deletion strains, locus YNL248C, strain rpa49, hits give low values 0.988 | S. cerevisiae deletion strains, locus YNL250W, strain rad50, hits give low values 1.03 | S. cerevisiae deletion strains, locus YNL271C, strain bni1, hits give low values 1.02 | S. cerevisiae deletion strains, locus YNL298W, strain CLA4, hits give low values 1.02 | S. cerevisiae deletion strains, locus YNL307C, strain MCK1, hits give low values 1.03 | S. cerevisiae deletion strains, locus YNL322C, strain KRE1 (second series), hits give low values 0.966 | S. cerevisiae deletion strains, locus YNL322C, strain KRE1, hits give low values 1.01 | S. cerevisiae deletion strains, locus YNR049C, strain mso1, hits give low values 0.977 | S. cerevisiae deletion strains, locus YNR052C, strain pop2, hits give low values 1.02 | S. cerevisiae deletion strains, locus YOL006C, strain TOP1, hits give low values 0.976 | S. cerevisiae deletion strains, locus YOL012C, strain htz1 1.63 | S. cerevisiae deletion strains, locus YOL147C, strain pex11, hits give low values 1.02 | S. cerevisiae deletion strains, locus YOR001W, strain rrp6, hits give low values 0.979 | S. cerevisiae deletion strains, locus YOR061W, strain CKA2, hits give low values 1.01 | S. cerevisiae deletion strains, locus YOR069W, strain VPS5, hits give low values 1.01 | S. cerevisiae deletion strains, locus YOR070C, strain gyp1, hits give low values 1.01 | S. cerevisiae deletion strains, locus YOR080W, strain dia2, hits give low values 0.971 | S. cerevisiae deletion strains, locus YOR083W, strain WHI5 (second series), hits give low values 1.05 | S. cerevisiae deletion strains, locus YOR083W, strain WHI5, hits give low values 0.976 | S. cerevisiae deletion strains, locus YOR106W, strain vam3, hits give low values 0.939 | S. cerevisiae deletion strains, locus YOR136W, strain idh2, hits give low values 1.02 | S. cerevisiae deletion strains, locus YOR144C, strain elg1, hits give low values 1.02 | S. cerevisiae deletion strains, locus YOR184W, strain ser1, hits give low values 1.04 | S. cerevisiae deletion strains, locus YOR231W, strain MKK1, hits give low values 0.983 | S. cerevisiae deletion strains, locus YOR265W, strain rbl2, hits give low values 0.97 | S. cerevisiae deletion strains, locus YOR270C, strain vph1, hits give low values 0.897 | S. cerevisiae deletion strains, locus YOR290C, strain snf2, hits give low values 0.927 | S. cerevisiae deletion strains, locus YOR316C, strain cot1, hits give low values 1.02 | S. cerevisiae deletion strains, locus YPL051W, strain arl3, hits give low values 0.972 | S. cerevisiae deletion strains, locus YPL055C, strain LGE1, hits give low values 1.01 | S. cerevisiae deletion strains, locus YPL078C, strain atp4, hits give low values 0.961 | S. cerevisiae deletion strains, locus YPL106C, strain sse1, hits give low values 0.956 | S. cerevisiae deletion strains, locus YPL240C, strain hsp82, hits give low values 0.978 | S. cerevisiae deletion strains, locus YPL241C, strain CIN2, hits give low values 1.01 and 1 | S. cerevisiae deletion strains, locus YPL256C, strain CLN2, hits give low values 0.981 | S. cerevisiae deletion strains, locus YPR119W, strain clb2, hits give low values 1.02 | S. cerevisiae deletion strains, locus YPR141C, strain kar3, hits give low values 1.01 | S. cerevisiae deletion strains, locus YPR163C, strain tif3, hits give low values 1.02 | S. cerevisiae deletion strains, locus YPR167C, strain met16, hits give low values 1.02 | S. cerevisiae deletion strains, strain wtn01, hits give low values 1.02 | S. cerevisiae strains, strain wild type, hits give low values 1
